Most compounds without a hit are left out; they make up all but 19% or so of the library.
ELG1 DNA repair: qHTS screen for small molecules that inhibit ELG1-dependent DNA repair in human embryonic kidney (HEK293T) cells expressing luciferase-tagged ELG1. 330,000 compounds, 2.3% hits. Potency, µM (highest dose often 46.1 µM), actives largely listed as inhibitors. AID 504467, 2011. HEK293T ELG1-luciferase reporter, luminescence, 16 h; DNA damage induced by 5-fluorouridine; also: nearly all actives have a fitted effect of over 55% in size
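Luminescence from the luciferase reporter, measured 30 min after ONE-Glo reagent at room temperature, was the read-out. Beforehand, 2,000 cells per well were exposed for 16 hr at 37 °C to 5-fluorouridine together with compound or vehicle.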
TDP1 cell CPT: qHTS for Inhibitors of human tyrosyl-DNA phosphodiesterase 1 (TDP1): qHTS in cells in presence of CPT | chicken DT40 Tdp1-/-;hTDP1 cells + 20 nM CPT, ATP luminescence, 48 h | Potency, µM (highest dose often 46.2 µM), hits mostly inhibitors | 420,000 compounds, 12% hits | AID 686979, 2013; also: nearly all actives have a fitted effect of over 55% in size
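Chicken DT40 Tdp1-/- cells stably complemented with human TDP1 were seeded at 400 cells/well in medium containing 20 nM camptothecin, exposed to pin-transferred compounds, and grown at 37 °C for at least 48 hr. Viability was read as ATP luminescence.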
HT1080 IDH1KD tx: qHTS for induction of synthetic lethality in tumor cells producing 2HG: qHTS for the HT-1080-IDH1KD cell line | HT-1080 IDH1 knockdown viability, ATP luminescence, 48 h | Potency, µM (doses to about 46.1 µM), actives largely listed as cytotoxic | 360,000 compounds, 2% hits | AID 686971, 2013
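In this qHTS, HT-1080 cells depleted of IDH1 are exposed for 48 h at 37 °C to compound titrations. Toxicity is scored from CellTiter-Glo luminescence, with DMSO as full viability and medium alone as none.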
HT1080-NT tox: qHTS for induction of synthetic lethality in tumor cells producing 2HG: qHTS for the HT-1080-NT fibrosarcoma cell line | 360,000 compounds, 1.6% hits | Potency, µM (titrated, usually from 46.1 µM), most hits filed as cytotoxic | HT-1080-NT fibrosarcoma viability, CellTiter-Glo ATP luminescence, 48 h;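 also: NT is the 2HG producing partner of a matched IDH1 knockdown line; nearly all actives have a fitted effect of over 55% in size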
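Luminescent CellTiter-Glo readout after 48 hours of compound exposure at 37 degrees C defined viability of HT-1080-NT cells. Activity was normalized to DMSO wells and cell-free media wells; concentration-response curves were fitted and assigned curve classes.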
IL1B secr inh: qHTS for Inhibitors of Inflammasome Signaling: IL-1-beta AlphaLISA Primary Screen; 360,000 compounds, 4.7% hits; THP-1 LPS/ATP IL-1B secretion, AlphaLISA, 16 h; hits give low values; activity change, % at 57.5 µM; AID 743279, 2014; in the data active = activity change below about -50%; inconclusive = mostly about -30% to -49%
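Secreted IL-1B measured by AlphaLISA bead assay after 16 h compound exposure of THP-1 cells; compounds (final up to 57.5 uM) added 1 h before LPS (250 ng/mL) and ATP (1.25 mM) stimulation; lower signal means less secretion.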
DT40 TDP1 no CPT: qHTS for Inhibitors of human tyrosyl-DNA phosphodiesterase 1 (TDP1): qHTS in cells in absence of CPT; DT40 Tdp1-/- hTDP1 cells, no CPT, ATP luminescence, 48 h; Potency, µM (series often up to 46.2 µM), usual class: inhibitors; 420,000 compounds, 15% hits; also: nearly all actives have a fitted effect of over 55% in size
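Chicken DT40 Tdp1-/- cells complemented with human TDP1, screened without camptothecin (DMSO vehicle only), 400 cells/well. Compounds pin-transferred, cells incubated at 37 °C for at least 48 hr. Growth read as ATP-dependent luminescence (CellTiter-Glo, 30 min at RT).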
Hits are given with their value; - = inactive; ? = inconclusive; . = no result given; [ ] = dose if it differs, or a comment. Unless noted, calls follow the shape of the dose curve; as a rule, active = well fitted curve in the direction sought with a large enough effect; inconclusive = small, poorly fitted or top-dose-only effect, or another doubt; inactive = no such curve, though single readings can be large; an effect the other way counts as inactive or inconclusive.

SMILES	ELG1 DNA repair	TDP1 cell CPT	HT1080 IDH1KD tx	HT1080-NT tox	IL1B secr inh	DT40 TDP1 no CPT
COc1cc(C(=O)N2Cc3cc4ccccc4nc3C2C)cc(OC)c1OC (stereo not given)	.	-	-	-	-	?
COc1ccc2[nH]c3c(c2c1)CCN1C(=O)N([C@@H](C)C(=O)NCc2ccc(F)cc2)C(=O)[C@]31C	-	-	-	-	-	?
CCCCOc1cccc(C(=O)Nc2sc3c(c2C(=O)OCC)CCCC3)c1	.	-	.	.	.	-
CO/N=C(\Cn1ncc(N2CCCC2)c(Cl)c1=O)c1ccc(Cl)cc1	-	29µM	-	-	-	23µM
CC(C)(C)c1ccccc1OCCOCCNCc1ccccc1	-	16µM	?	-	-57	13µM
Cc1ccc2nc(NC(=O)CSc3nncc(=O)n3N)sc2c1	?	?	-	-	-	16µM
CCCCNc1oc(-c2ccc(COc3ccc(OC)cc3)o2)nc1C#N	.	-	.	.	.	-
CCCCC[C@@H]1C=C(C(=O)O)[C@H](c2ccc(Br)cc2)N1S(=O)(=O)c1ccc(C)cc1	-	-	-	-	-	-
NS(=O)(=O)c1ccc(NC(=S)N2CCC(Cc3ccccc3)CC2)cc1	?	-	-	-	-62.2	?
CC1=C(C)/C(=N\OC(=O)/C=C/c2ccccc2)C=CC1=O	-	13µM	-	-	-	13µM
CCc1cccc2c(-c3csc(=NC)n3C)c[nH]c12	-	?	-	-	-73	?
COc1cccc(C(=O)Nc2nc3ccc(S(=O)(=O)N4CCCC4)cc3s2)c1	.	4.6µM	.	.	.	5.2µM
Cc1cccc(C)c1-n1nnnc1C1c2ccccc2C(=O)N1CCC(C)C (stereo not given)	.	?	-	-	-	?
O=C(OCc1ccccc1)C1CCCN1C(=O)c1ccccc1[N+](=O)[O-] (stereo not given)	-	15µM	?	-	-63	16µM
CN(C)CCC(=O)N1c2ccccc2Sc2ccc(C(F)(F)F)cc21	-	23µM	-	-	-	?
CCOC(=O)c1cccc(NC(=O)c2cnn(-c3ccccc3)c2-n2cccc2)c1	.	26µM	.	.	.	21µM
C[C@H](c1ccccc1)N1C[C@@H](COCc2ccccc2)Oc2cc(N3CC[C@H](O)C3)ccc2S1(=O)=O	.	?	?	?	-	16µM
CCOC(=O)N1CCN(C(=O)C2CCCN(S(=O)(=O)c3ccc(F)cc3)C2)CC1 (stereo not given)	-	?	-	-	-	-
COc1ccc(CNC(=O)CN(C(=O)CCC(=O)Nc2ccccn2)c2ccc(C)cc2)cc1	-	-	-	-	-	-
COc1ccc(NS(=O)(=O)c2ccc3c(c2)OCCO3)cc1OC	2.3µM	7.3µM	?	-	-	5.8µM
O=C(O)c1ccc(NC(=S)Nc2ccc(S(=O)(=O)Nc3ccccn3)cc2)cc1	.	-	-	-	-	-
CN(C)c1nc(NCc2ccccc2)nc(N/N=C/c2ccc3c(c2)OCO3)n1	?	?	-	-	-	16µM
CCOC(=O)N1CCC(Nc2ncnc3c2cnn3-c2ccccc2)CC1	?	?	-	-	-	11µM
COc1ccc2ccccc2c1/C=N/NC(=O)c1cccc(Br)c1	-	?	-	-	-	?
Cc1cccc(NS(=O)(=O)c2ccc3c(c2)CCN3C(=O)C2CC2)c1C	.	21µM	.	.	.	23µM
SMILES	ELG1 DNA repair	TDP1 cell CPT	HT1080 IDH1KD tx	HT1080-NT tox	IL1B secr inh	DT40 TDP1 no CPT
COc1cc(CN2CCN(CCCc3ccccc3)C(CCO)C2)cc(OC)c1O (stereo not given)	-	6.5µM	-	-	-	6.5µM
Cc1[nH]c2ccccc2c1C1(O)C(=O)N(Cc2ccccc2)c2ccc(Br)cc21 (stereo not given)	.	4.11µM	.	.	.	4.61µM
COc1ccc(NC(=O)c2oc3ccccc3c2NC(=O)C2CCCCC2)c(OC)c1	.	-	.	.	.	-
Cc1ccc2ncnc(Nc3ccccc3)c2c1	-	-	-	-	-	?
CC(Sc1ccc(Cl)cc1)C(=O)NCC(c1ccco1)N1CCCCC1 (stereo not given)	-	?	-	-	-	?
O=C1CC(c2cccnc2)c2cc3c(cc2N1)OCCO3 (stereo not given)	-	-	-	-	-	-
Cc1cccc(OCC(=O)Nc2nc3ccc([N+](=O)[O-])cc3s2)c1	-	-	-	-	-	-
OCCNCc1cc(Br)ccc1OCc1ccc(Cl)cc1	-	21µM	-	-	?	29µM
Cc1cccc(C(=O)Nc2ccc(C(=O)/C=C/c3cccnc3)cc2)c1	?	5.2µM	18µM	?	-78	4.6µM
Cc1ccc2nc(C)c3c(c2c1)SCC3	-	-	-	-	.	-
COc1cc(Cc2nccc3cc(OC)c(OC)cc23)c(S(=O)(=O)O)cc1OC	-	-	-	-	-	-
COc1cc(NC(=O)c2ccccc2)c(OC)cc1NC(=O)Cc1ccc(F)cc1	-	-	-	-	-	21µM
C=CCOc1ccccc1CN1CCC(n2nccc2NC(=O)c2ccccc2)CC1	-	-	-	-	?	-
Cc1cc(C)cc(NC(=O)N2CCC(c3nc4ccccc4o3)CC2)c1	-	?	-	-[9.24 µM]	-	-
CCOc1ccc(C2C(=O)N(C3CCCCCC3)CC(=O)N2Cc2ccc(C)cc2)cc1OC (stereo not given)	.	23µM	.	.	.	23µM
CCOc1ccccc1C(=O)NCC(=O)NCCSc1ccc(Br)cc1	.	?	-	-	-	?
CCc1nc2ccc(C(=O)N3CCN(S(=O)(=O)CC)CC3)cn2c1N(C)C(=O)c1cccc(OC)c1	.	-	-	-	-	-
CCCCN1CCc2c(c3ccccc3n2Cc2ccccc2)C1	-	16µM	?	?	-	23µM
COc1ccccc1Cc1c(C(C)(C)C)nc2ccc(C)cn12	.	0.65µM	?	?	-	9.2µM
N#C/C(=C\c1ccc(-c2cccc([N+](=O)[O-])c2)o1)C(=O)Nc1nc(-c2cccs2)cs1	-	?	-	-	-	?
COc1cc(OC)cc(C(=O)NCCc2csc(-c3cccc(C)c3)n2)c1	.	14.6µM	.	.	.	16.4µM
COc1ccc(CNC(=O)C2CCCN(c3ncnc4c3nc3n4CCCCC3)C2)cc1 (stereo not given)	-	18µM	-	-	-	?
COC(=O)CSc1nnc(CNC(=O)c2ccccc2F)n1-c1ccc(F)cc1	-	-	-	-	-55.6	?
CCN(CC)CC(O)CN1c2ccccc2Sc2ccccc21 (stereo not given)	-	?	-	-	-68	?
Cc1nc2ccccn2c1C(=O)N/N=C/c1cc(C)n(-c2ccc(Br)cc2)c1C	?	18µM	-	-	-	21µM

Screening results from PubChem.
